The nature of experiment [1]: HPAF-II Cancer Cell Toxicity qHTS against the NCATS CANVASS Library (AID 1347346). Also: nearly all actives have a fitted effect of over 55% in size. Also: potency is read from the fitted curve at half-maximal effect. The method, boiled down:
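1000 HPAF-II cells/well; 4 h pre-incubation; 11-pnt compound titration; 72 h, 37 degrees C/5% CO2; CellTiter-Glo, 15 min RT; luminescence read.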
In general terms: qHTS replaces the single test concentration by a dilution series.

Experiment [2] in a line: HPAF-II 24hr Apoptosis Induction qHTS against the NCATS CANVASS Library (AID 1347356). Also: 0% is about no effect. The method, boiled down:
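500 HPAF-II cells/well; compounds in 11-pnt qHTS; 24 h, 37 C/5% CO2; Caspase-Glo 3/7 added, 15 min RT dark; luminescence read. Doxorubicin control.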

Experiment [3] in a line: HEK293 18hr Apoptosis Induction qHTS against the NCATS CANVASS Library (AID 1347357). Also: 0% is about no effect. In a few lines: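 Caspase-Glo 3/7 luminescence (15 min, room temperature) measured apoptosis after an 18-hour, 37 degrees C exposure of HEK293 cells (500 cells/well) to compounds in 11 points.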
Experiment [4] can be described thus: HPAF-II 12hr Apoptosis Induction qHTS against the NCATS CANVASS Library (AID 1347358). Also: 0% is about no effect. In a few lines:
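Caspase-Glo 3/7 luminescence (DEVD substrate) reports caspase activity in HPAF-II cells after 12 h compound treatment at 37 degrees C. Compounds were tested in an 11-point series. Doxorubicin served as control.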

The nature of experiment [5]: HPAF-II 18hr Apoptosis Induction qHTS against the NCATS CANVASS Library (AID 1347360). Also: 0% is about no effect. The method, boiled down: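 Caspase-3/7 activation was measured with luminescent Caspase-Glo 3/7 reagent (15 min, RT) in HPAF-II cancer cells (500 cells/well). Before detection, cells had been treated for 18 h at 37 C with compounds (11 points).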
A short description of experiment [6]: HEK293 12hr Apoptosis Induction qHTS against the NCATS CANVASS Library (AID 1347361). Also: 0% is about no effect. In a few lines:
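HEK293 cells (500/well, DMEM + 10% FBS) were exposed to natural products across an 11-point series for 12 hours at 37 degrees C. Caspase-3/7 activity was then measured with DEVD luciferase luminescence after 15 min at room temperature.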

For experiment [7], the system named is NAD(P)H diaphorase (Clostridium kluyveri). As to the kind of experiment: Diaphorse counterscreen qHTS: Assay Interference Panel against the NCATS CANVASS Library (AID 1347362). Also: 0% is about no effect. In a few lines:
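Clostridium kluyveri diaphorase in PBS with 0.01% Tween-20 was preincubated 15 min at room temperature in the dark with compounds (11-point series). Resorufin fluorescence (ex 525/20, em 598/25) was read 5 min after adding resazurin/NADH.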

Experiment [8] has as its target Luciferin 4-monooxygenase (Photinus pyralis) (UniProt P08659). The experiment can be described thus: Firefly luciferase counterscreen qHTS: Assay Interference Panel against the NCATS CANVASS Library (AID 1347363). Also: series mostly up to about 57 µM; 0% is about no effect. In a few lines:
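Purified P. pyralis luciferase was added to compounds (11-point series) preincubated 15 min at room temperature with substrate containing 0.013 mM D-luciferin and 0.013 mM ATP; luminescence was read after 5 min.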

Experiment [9] in a line: MCF7 Cancer Cell Toxicity qHTS against the NCATS CANVASS Library (AID 1347369). The method, boiled down:
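Cytotoxicity was measured as CellTiterGlo luminescence (ATP) after 72 h at 37 °C. The cells were MCF7 at 500 per well, with an 11-point compound concentration series.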

Experiment [10] in a line: qHTS for ATAD5 Antagonist screened against the NCATS CANVASS Library (AID 1347370).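 Also: HEK293T cells carrying an ATAD5 luciferase reporter co-treated with 10 µM 5-fluorouridine; series mostly up to about 46 µM; % is scaled to controls: 0 for no effect and ±100 for the full control effect; nearly all actives have a fitted effect of over 65% in size.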 In a few lines: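 HEK293T-ATAD5 luc reporter, 2000 cells/well; 5hr attach; cpd + 10 uM 5-FUrd; 16hr 37C, 5% CO2. Readouts: CellTiter-Fluor fluorescence (1hr), then Amplite luciferase luminescence (30min RT).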
The nature of experiment [11]: J3T Cancer Cell Toxicity qHTS against the NCATS CANVASS Library (AID 1347371).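 Also: J3T is a canine glioma cancer cell line seeded at 500 cells per well; series mostly up to about 46 µM; % is scaled to controls: 0 for no effect and ±100 for the full control effect.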 In a few lines: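 Dog glioma J3T, 500 cells/well; cpd 11-pt qHTS; 72 hr, 37C/5% CO2; CellTiterGlo ATP luminescence readout.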
For experiment [12], the target named is Nuclear receptor subfamily 1 group I member 3 (Homo sapiens) (UniProt Q14994). The experiment can be described thus: qHTS for Constitutive Androstane Receptor (CAR) Antagonist screened against the NCATS CANVASS Library (AID 1347372).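 Also: cells stimulated with 50 nM CITCO agonist so inhibition reflects antagonism; series mostly up to about 46 µM; % is scaled to controls: 0 for no effect and ±100 for the full control effect.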 In a few lines: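 Cells were seeded and left 4hr to attach, then received compound at 11 concentrations and 50 nM CITCO. Following 24hr incubation, fluorescence viability and luciferase luminescence were read sequentially.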

The target is the same in experiment [13]. The experiment can be described thus: qHTS for Constitutive Androstane Receptor (CAR) Agonist screened against the NCATS CANVASS Library (AID 1347373).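 Also: every well also contained 1.5 µM PK11195 alongside the test compound; 0% is about no effect.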 The method, boiled down: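 Luciferase read-out (ONE-Glo, 30 min RT) of CYP2B6-2.2kb promoter activity in double-stable HepG2-hCAR cells after 24hr compound exposure with 1.5uM PK11195 present; viability measured first by CellTiter-Fluor.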

The nature of experiment [14]: qHTS for Hypoxia signaling pathway (HIF-1) agonists against the NCATS CANVASS Library (AID 1347375). Also: 0% is about no effect. The method, boiled down:
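Read-out: beta-lactamase FRET (CCF4-AM, ex 405, em 460 and 530 nm) after 2 h at room temperature. ME-180 cells stably carrying HRE-bla were treated 17 h at 37C with compounds in an 11-point concentration series.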

Experiment [15] is described as follows: 10-beta competent E. coli microbial cell viability qHTS against the NCATS CANVASS Library (AID 1347376). Also: series mostly up to about 46 µM; 0% is about no effect. The method, boiled down: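 Luminescence from BacTiter-Glo ATP detection served as the viability read-out; bacteria (0.2 OD) had been incubated overnight at 37C with pin-transferred compounds at 11 concentrations.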
A short description of experiment [16]: Cytotoxicity qHTS for assessment of Hepg2 cells membrane integrity screened against the NCATS CANVASS Library (AID 1347387). The method, boiled down: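 LDH release read by fluorescence (560 nm ex/590 nm em) after CytoTox-ONE addition and 10 min RT; signal tracks lysed cells. HepG2, 2000 cells/well, plated overnight; compound 5 hr, 37C, 5% CO2, final 0.59 nM - 46 uM, 11 points.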

Experiment [17] can be described thus: qHTS for Activators of p53 Stress Response Pathway screened against the NCATS CANVASS Library (AID 1347388). Also: 0% is about no effect. In a few lines: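 p53RE-bla HCT-116 cells (4000/well) were plated 5 h at 37C, exposed to compounds for 16 h at 37C over an 11-point concentration series, then loaded with CCF4 for 2 h at room temperature; 460/530 nm emission ratio read.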
Experiment [18] in a line: qHTS for activators of dead-cell proteases activity screened against the NCATS CANVASS Library (AID 1347392).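 Also: luminescence from protease leaking out of membrane-damaged cells cleaving impermeant substrate; 0% is about no effect; rising signal means more cytotoxicity.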 In a few lines:
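Cytotoxicity in HepG2 cells was assessed by released protease cleaving AAF-aminoluciferin, with luminescence as signal. Exposure lasted 5 h at 37C across an 11-point series.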

Experiment [19] is described as follows: Viability qHTS for inhibitors of the SERCaMP assay screened against the NCATS CANVASS Library (AID 1347400). Also: nearly all actives have a fitted effect of over 70% in size. Also: potency is read from the fitted curve at half-maximal effect. The method, boiled down:
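CellTiter-Glo luminescence readout after 48 h compound exposure (11-pnt qHTS series) of SH-SY5Y-GLuc SERCaMP MJH297 cells seeded at 1000 cells/well; bortezomib positive control.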

Experiment [20] is described as follows: qHTS drug screen for cell cycle checkpoint inhibitors in PARPi-resistant BRCA-mutant ovarian cancer cell lines. (AID 1963452; calls by dose curve). To be noted: PEO1/OlaR viability, CellTiter-Glo luminescence, 96 h, stronger effect = lower value. In a few lines:
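PEO1, PEO4 and PEO1/OlaR ovarian cancer cells, 600 per well, exposed 96 h at 37C to a dilution series. Viability read by CellTiter-Glo luminescence, normalized to DMSO and empty wells; activity summarized as Z-AUC.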

From PubChem BioAssay (NCATS) come the findings set out here.

Molecules are shown by their SMILES. Results filed as inconclusive are left out. Calls of active or inactive are those of the source. Unless noted, calls follow the shape of the dose curve; as a rule, active = well fitted curve in the direction sought with a large enough effect; inconclusive = small, poorly fitted or top-dose-only effect, or another doubt; inactive = no such curve, though single readings can be large; an effect the other way counts as inactive or inconclusive. Peptide text beside a SMILES is read from it. * marks the point of attachment. Hexanoyl = CCCCCC(=O)*

Sequence of Luciferin 4-monooxygenase (Photinus pyralis) (P08659 whole entry, looked up): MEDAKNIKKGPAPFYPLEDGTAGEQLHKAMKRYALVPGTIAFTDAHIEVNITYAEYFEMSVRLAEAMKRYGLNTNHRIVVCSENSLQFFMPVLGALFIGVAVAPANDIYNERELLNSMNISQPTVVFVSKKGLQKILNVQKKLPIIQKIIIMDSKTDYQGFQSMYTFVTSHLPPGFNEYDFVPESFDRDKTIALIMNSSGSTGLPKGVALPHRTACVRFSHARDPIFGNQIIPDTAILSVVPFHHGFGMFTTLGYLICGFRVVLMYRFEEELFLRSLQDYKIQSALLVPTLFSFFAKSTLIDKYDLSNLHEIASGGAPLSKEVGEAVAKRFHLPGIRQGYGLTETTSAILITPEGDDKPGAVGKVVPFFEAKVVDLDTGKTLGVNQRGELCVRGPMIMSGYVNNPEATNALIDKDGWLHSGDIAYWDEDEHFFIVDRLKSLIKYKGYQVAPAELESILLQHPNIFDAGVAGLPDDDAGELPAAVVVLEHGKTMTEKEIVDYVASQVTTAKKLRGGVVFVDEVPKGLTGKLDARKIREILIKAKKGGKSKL
Sequence of Nuclear receptor subfamily 1 group I member 3 (Homo sapiens) (Q14994 whole entry, looked up): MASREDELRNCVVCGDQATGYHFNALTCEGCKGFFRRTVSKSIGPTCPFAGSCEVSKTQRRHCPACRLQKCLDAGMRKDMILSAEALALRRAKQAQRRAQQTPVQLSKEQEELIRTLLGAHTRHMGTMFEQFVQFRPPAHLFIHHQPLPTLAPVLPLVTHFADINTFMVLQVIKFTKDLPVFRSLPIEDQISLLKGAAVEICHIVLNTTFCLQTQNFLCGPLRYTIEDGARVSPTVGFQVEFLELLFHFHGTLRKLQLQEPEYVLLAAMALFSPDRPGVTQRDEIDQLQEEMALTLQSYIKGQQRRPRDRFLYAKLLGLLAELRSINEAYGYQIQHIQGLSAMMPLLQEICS

`CCCCCC(=O)N[C@@H](CC(C)C)C(=O)N[C@H](C=O)CCC(=O)O` (Hexanoyl-Leu-Glu-aldehyde): the Potency entry in experiment [1], in experiment [3], in experiment [4], in experiment [5], in experiment [7] and in experiment [8] was “inactive” each time. Moreover, the Potency result in [9], in [10], in experiment [11], in experiment [12], in experiment [13] and in experiment [17] was “inactive” throughout. Besides, the Potency entry in experiment [18] and in experiment [19] was “inactive” in each case. The compound was classed as inactive in [2], in experiment [6], in experiment [14], in experiment [15] and in experiment [16].
Turning to `CN(C)c1cc(NC(=O)CNC(C)(C)C)c(O)c2c1C[C@H]1C[C@H]3[C@H](N(C)C)C(=O)C(C(N)=O)=C(O)[C@]3(O)C(=O)C1=C2O`, the figures for the Z-AUC in experiment [20], in [20] (measured here: PEO1 parental Z-AUC) and in experiment [20] (measured here: PEO4 Z-AUC) were 1.31 (inactive), 1.13 and 1.05, respectively.
For the compound `C[C@@H]1CC[C@]2(C(=O)O)CC[C@]3(C)C(=C2[C@H]1C)CC[C@@H]1[C@@]2(C)CC[C@H](O)C(C)(C)[C@@H]2CC[C@]13C`, the result in experiment [2], in experiment [6], in [14], in experiment [15] and in [16] was inactive. Further, the Potency entry in [3], in experiment [4], in experiment [5], in [7], in [8] and in experiment [9] was “inactive” in each case. Also, the Potency entry in [10], in [11], in experiment [12], in experiment [13], in experiment [17] and in [18] was “inactive” each time.
For `C=C[C@@]1(C)CC[C@@H]([C@H](C)C(C)=O)O1`, the Potency result in experiment [1], in experiment [3], in experiment [4], in [5], in experiment [7] and in [8] was “inactive” each time. For the same compound, the Potency entry in [9], in experiment [10], in [11], in [12], in experiment [13] and in experiment [17] was “inactive” each time. For the same compound, the Potency entry in experiment [18] and in experiment [19] was “inactive” in each case. The outcome in experiment [2], in [6], in experiment [14], in [15] and in [16] was inactive.
Turning to `CC[C@H](O)CCCCC[C@@H]1NC(=O)[C@H]2CCCCN2C(=O)[C@H]([C@H](C)CC)NC(=O)[C@H](Cc2cn(OC)c3ccccc23)NC1=O`, the Potency in [1] is 3.75 µM (active). Further, the call in experiment [2], in experiment [6], in experiment [14], in experiment [15] and in [16] was inactive. Besides, the Potency entry in experiment [3], in experiment [5], in experiment [7], in experiment [8], in experiment [9] and in experiment [13] was “inactive” throughout. In addition, the Potency entry in experiment [17], in [18] and in experiment [19] was “inactive” in each case.
Turning to `CC[C@@H]1C[C@@]2(CC)OC(=O)[C@@]3(CC)[C@H](CC)[C@@H]1[C@@H]23`, the Potency result in experiment [1], in experiment [3], in [4], in experiment [5], in [7] and in experiment [8] was “inactive” each time. Moreover, the Potency entry in experiment [10], in experiment [11], in experiment [13], in [17] and in [18] was “inactive” throughout. In addition, the compound was called inactive in experiment [2], in [6], in [14], in experiment [15] and in [16]. Moreover, in experiment [19], the Potency is 6.04 µM (active).
